Results filed as inconclusive are left out. Unmarked numbers belong to inactive results. Active and inactive are the calls of the source. The call rests on the fitted dose curve; in most records, active means well fitted inhibition curve with a large enough effect; inconclusive means small, poorly fitted or top-dose-only effect; inactive means flat fitted curve, though single readings scatter.
On the % scale 0 is the no-effect control and ±100 the full control effect; potency means the concentration at half of the fitted maximal effect.

This experiment concerns NIH3T3. As to the kind of experiment: Cytotoxic Profiling of Annotated Libraries Using Quantitative High-Throughput Screening (AID 1296008). Further: nearly all actives have a fitted effect of over 60% in size. To be noted: Five cell lines viability, CellTiter-Glo ATP luminescence, 48-72 h; max response: stronger effect = lower value. A digest of the protocol:
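Cytotoxicity was measured as CellTiter-Glo ATP luminescence, read after 10 min at room temperature. Compound treatment of the cells lasted 48 or 72 hr at 37 degrees Celsius in a qHTS format.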
For orientation: Cellular ATP, detected with luciferase, serves as a proxy for viable cell number.
Turning to `Cc1c(Cl)cccc1S(=O)(=O)Nc1nc(NCCc2ccccc2)nc2c1CN(Cc1ccccc1)CC2`, the compound was classed as inactive. Take `CCCn1ncc(CN2CCCC(C(=O)c3cccc(OC(C)C)c3)C2)c1C` (stereo not drawn): the max response was -15.4%. With `CCOC(=O)c1ccc(OCCC2CCN(c3ccc(C)nn3)CC2)cc1`, the max response was -0.794%. For the compound `COC(=O)CC(O)CC(O)/C=C/c1c(C)ccc2c1C(OC(C)=O)CC(C)C2` (stereo not drawn), the compound was classed as inactive. On to `CCN1C(C)(C)CC(Oc2ccc(C(=O)Nc3ccc(NC(=O)Nc4cc(C(C)(C)C)on4)cc3)nc2)CC1(C)C`, for which the outcome was inactive. As to `O=C(Nc1nc2ccc([N+](=O)[O-])cc2s1)C1CCCCC1`, the max response is -1.61%.

In the case of `Cc1onc(-c2ccccc2)c1C(=O)N1CCN(c2ccc([N+](=O)[O-])cc2Cl)CC1`, the max response was 4.81%. In the case of `CCC(C)C(=O)O[C@H]1[C@H](O)[C@@]2(COC(C)=O)C(CC1(C)C)C1=CCC3[C@@]4(C)CC[C@H](O[C@@H]5O[C@H](C(=O)O)[C@@H](O)[C@H](O)[C@H]5O)[C@@](C)(CO)C4CC[C@@]3(C)[C@]1(C)C[C@@H]2O` (stereo partly drawn), the max response is 2.07%. Consider `CN(C)C(CCOc1cccc2ccccc12)c1ccccc1` (stereo not drawn), for which the outcome was inactive. As to `Nc1c(S(=O)(=O)c2ccccc2)c2nc3ccccc3nc2n1-c1ccc(F)cc1`, the call was inactive. For `CC(C)(O)C1CC(=O)C2(C)C(CCC3(C)C(c4ccoc4)OC(=O)C4OC432)C12CCC(=O)OC2` (stereo not drawn), the call was inactive. For the compound `C=CC(C)(C)c1[nH]c2ccccc2c1C[C@@H]1NC(=O)[C@H](C)NC1=O`, the compound was called inactive.

As to `C=C1/C(=C/C=C2\CCC[C@]3(C)[C@@H]([C@H](C)/C=C/[C@@H](C)C(C)C)CC[C@@H]23)C[C@@H](O)C[C@@H]1O`, the Potency was 0.326 µM (active).

In the case of `O=C(NCCCN1CCOCC1)c1cnn2c(-c3ccccc3)cc(-c3ccccc3)nc12`, the max response is -12.1%. With `CC(=O)O[C@@H]1[C@@H](O)[C@H](O[C@@H]2[C@@H](O)[C@@H](O)[C@H](O[C@H]3[C@H](O[C@H]4[C@H](O[C@H]5CC[C@@]6(C)C(CC[C@]7(C)C6CC=C6[C@@H]8CC(C)(C)CC[C@]8(C(=O)O)CC[C@]67C)[C@]5(C)CO)O[C@H](CO)[C@@H](O)[C@@H]4O)OC[C@@H](O)[C@@H]3O)O[C@H]2C)OC[C@H]1O` (stereo partly drawn), the max response was 3.03%.

For the compound `Cc1nnc(-c2ccc(-c3ccc(C(=O)Nc4ccc(O)c(N5CCN(C)CC5)c4)cc3)c(C)c2)o1`, the result was inactive. Turning to `C/C(=C/C=C\C=C\Cc1cnco1)[C@@H](O)C(C)(C)C(N)=O`, the max response was -15.3%. On the same count and under the same terms, the figure for `C=C1CC[C@H]2C(=C)CC[C@H]3C(=C)C(=O)O[C@@H]3[C@@H]12` is -3.18%; for `COc1cc(C(=O)NC(=S)Nc2cccc(NC(=O)c3ccccc3)c2)cc(OC)c1OC` it is 4.46%; for `COc1ccc(NC(=O)c2ccc(-c3ccc(C(=N)N)cc3C)cc2)cc1N1CCN(C)CC1` it is 2.92%. On the same count and under the same terms, the figure for `OC1(CN2CCC(COc3noc4cccc(O[C@@H]5CCOC5)c34)CC2)CCOCC1` is -22.8%. As for `Cc1cc(OCCCS(C)(=O)=O)cc(C)c1-c1cccc(COc2ccc3c(c2)OCC3CC(=O)O)c1` (stereo not drawn), the call was inactive. In the case of `COc1ccc(S(=O)(=O)Nc2c(C)cc(C)cc2C)cc1`, the max response was 0.769%. With `CC(C)C[C@@H](C(=O)N[C@@H](Cc1ccc(OCc2ccccc2)cc1)C(=O)NC(C)(C)C)N(C)Cc1ccc(C(C)(C)C)cc1`, the max response is -5.54%. In the case of `O=C(NCCCCN1CCN(c2cccc(Cl)c2Cl)CC1)c1cc2ccccc2s1`, the max response was -29.5%.

In the case of `O=C(NS(=O)(=O)c1ccc(Br)s1)c1ccc(Cl)cc1Cl`, the max response is -6.08%. With `Cc1cc(C(=O)Cn2cc(C#N)ccc2=O)c(C)n1Cc1ccccc1`, the outcome was inactive. On to `CCCCCCCOc1cc2c(cc1/C(C)=C/c1ccc(C(=O)O)cc1)C(C)(C)CCS2(=O)=O`, for which the call was inactive. On to `CN(C)C(=O)C(=O)c1cn(C)c2cc(Cl)c(C(=O)N3CCC(Cc4ccc(F)cc4)CC3)cc12`, for which the max response was 1.98%. Turning to `CC(=O)NC(C)c1cnc(-c2cnc(Oc3ccc(OC(C)C)cc3)s2)s1` (stereo not drawn), the max response was 0.946%.

With `C/C=C/CCC1Cc2cc(O)c(CCCC)c(O)c2C(=O)O1` (stereo not drawn), the max response was 2.45%. For `Cc1noc(C)c1-c1cc(O)cc(C(O)c2ccccc2)c1` (stereo not drawn), the Potency is 10.3 µM (active). As for `COc1c(C(C)C)c(O)c(O)c2c1C(OC)[C@H]1OC(=O)[C@@]23CCCC(C)(C)[C@H]13` (stereo partly drawn), the max response was -6.75%.

The record behind these values is PubChem BioAssay (NCATS).
